Tests used:
Assay in all cases: PBM binding z-score (relative to random genomic background probes); higher = stronger binding; sequences stand for … in GC…GCGATTGACAGCGTAGAATGAAGG
[1] = test system: FXR:RXRa (NR concentration 270 nM, RXRa partner concentration 90 nM)
Procedure, shortened: (§1)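 Each nuclear receptor dimer, without ligand, was incubated for 1 h on custom Agilent 4×180K protein-binding microarrays. Binding was detected with antibodies against each partner (one per run), and scanned fluorescence was regression-normalized. The binding z-scores are referenced to random human genomic background probes.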

[2] = test system: LXRa:RXRa (NR concentration 270 nM, RXRa partner concentration 90 nM)
Procedure, shortened: as §1

[3] = test system: LXRa homodimer (NR concentration 270 nM)
Procedure, shortened: as §1

[4] = test system: LXRb:RXRa (NR concentration 270 nM, RXRa partner concentration 90 nM)
Procedure, shortened: as §1

[5] = test system: LXRb homodimer (NR concentration 270 nM)
Procedure, shortened: as §1

[6] = test system: PPARa:RXRa (NR concentration 270 nM, RXRa partner concentration 90 nM)
Procedure, shortened: as §1

[7] = test system: PPARg:RXRa (NR concentration 180 nM, RXRa partner concentration 90 nM)
Procedure, shortened: as §1

[8] = test system: PPARg:RXRa 270nM:90nM, anti-RXR (NR concentration 270 nM, RXRa partner concentration 90 nM)
Procedure, shortened: as §1

[9] = test system: PPARg:RXRa 30nM:10nM, anti-RXR (NR concentration 30 nM, RXRa partner concentration 10 nM)
Procedure, shortened: as §1

[10] = test system: PPARg:RXRa 90nM:30nM, anti-RXR (NR concentration 90 nM, RXRa partner concentration 30 nM)
Procedure, shortened: as §1

Sequence	PBM binding z-score [1]	PBM binding z-score [2]	PBM binding z-score [3]	PBM binding z-score [4]	PBM binding z-score [5]	PBM binding z-score [6]	PBM binding z-score [7]	PBM binding z-score [8]	PBM binding z-score [9]	PBM binding z-score [10]
CATGCTAGGTCAATGGTCAGCTAAAGCAGCTCGC	3.18	2.65	0.2	1.38	0.174	3.04	4.43	4.63	2.27	4.38
TCATATAGGTAATACAGGTGGAAGTCGGCATCTA	1.45	1.49	0.307	0.555	0.553	1.31	1.07	2.33	3.98	3.14
GCGACTGGGGCATCAGCAGGTTACCGTAACTTAA	-0.346	-0.107	-0.365	0.443	-0.973	1.18	0.623	0.961	-0.441	-0.00586
ACTATAAGTTGACTTAGGGCAACCGATACGACGC	0.483	0.919	0.287	0.215	0.348	0.427	1.23	0.205	0.44	0.54
CCTACTGGCCCAAAAAGGTCATTGATGCCGATAA	3.63	4.47	3.88	4.4	1.04	4.74	1.35	2.89	0.585	1.93
TCTTGTAGATCAAACGTTAAGAAAGCCGAAGCCT	0.211	0.363	-0.0781	0.18	-0.0447	0.988	0.748	3.17	3.27	3.48
ACAGACAGGTGAGTGAAGGTAGCTCAGCTGGACG	-0.0191	-0.179	-0.74	-0.796	-0.607	-0.372	0.284	0.0552	-0.201	-0.0871
CCTAGCAGGCCAGGGTCAATCAAGCATTTCGCTT	3.41	2.94	-0.348	3.36	-1.18	4.23	0.925	1.66	-0.329	0.705
GCTAGTTGGTTAGTAAAAGGTCACACACCGGTCG	2.97	4.33	4.85	4.1	1.08	4.6	2.08	3.55	1.87	3.47
TCTTGTAGATCAATGGAGGTTAAGAAAGTGCGCT	0.901	2.8	0.173	1.3	-0.0128	1.52	-0.31	1.5	2.83	2.18
ATACCAAGGTGATCGTGAGATCGTTGATACTAAC	0.2	0.163	0.16	0.121	-0.2	0.129	0.447	0.161	-0.226	-0.234
TCGCCTAGGTCATTCAGGGGCCAGTATAGAAAGC	4.82	3.45	0.443	3.13	0.742	3.8	1.91	2.45	2.3	2.02
TCGATTAGGTTAGTCGGGGCATTCAGCCAACATA	0.428	0.421	-0.073	0.839	-0.164	0.801	-0.279	1.29	2.61	1.79
GCTAGTTGGTAAGTAAAAGGTCACACACCGGTCG	2.63	4.22	4.45	3.94	0.812	4.58	4.49	6.32	4.94	6.92
ATCTCTAGTTAAAAGTTCAGTGAATCCCGAGGAT	0.652	1.49	1.82	0.877	1.25	1.64	1.4	3.41	1.59	3.49
AGATGTAGGTTATCGGGTCATTCAGTTTGCGCAT	3.31	3.21	1.64	3.01	0.639	4.89	6.25	5.84	3.56	5.27
ATATGTAGGTTACATCCGGGTCAATCAGGCTATG	2.56	4.37	1.05	2.91	0.748	4.39	5.98	5.29	2.62	4.47
TCTACTAGGTCAACGATGGTCAGCTAATCTGCTA	3.61	3.2	0.626	2.29	0.75	4.36	6.19	6.03	4.97	5.88
CCGACTGGGGCAAAGGTTTCCATACTCAGTACGA	-0.478	-0.199	-0.443	0.175	-1.02	3.35	8.18	7.78	8.2	9.01
TCTAGATGGTCACGGAGGTCACACACGACGGGTA	3.7	3.91	2.8	3.49	0.481	4.04	3.59	4.36	3.7	4.04
GTGCCAAGGTGAATAGGTCGTTGATGAGTAGGCG	0.631	0.487	-0.344	0.408	-0.536	2.12	1.15	1.53	0.00309	0.77
CCGAGCAGGTTATGGGGCATTCAGGCAACGGTGA	0.101	0.177	-0.511	0.325	-0.148	1.45	0.617	1.24	-0.414	0.762
TAGCCTAGGTCAGACCGGGCCAGTATACGCTATA	2.15	1.09	-0.437	0.609	-0.719	1.61	0.828	0.617	-0.277	0.23
TCTATTTGTTGAAGGGCAACCGACGAGTCCGTTT	0.938	1.22	0.754	0.891	1.45	0.93	0.0466	2.21	3.99	3.24

Sequence	PBM binding z-score [1]	PBM binding z-score [2]	PBM binding z-score [3]	PBM binding z-score [4]	PBM binding z-score [5]	PBM binding z-score [6]	PBM binding z-score [7]	PBM binding z-score [8]	PBM binding z-score [9]	PBM binding z-score [10]
ATCTCTAGGTAAAGTTAAGTGAAAGATCGATAGA	0.787	0.68	0.216	0.185	0.709	0.332	0.903	1.19	0.64	1.04
CAAACTAGGTCACAGAGGTGAAAGTCCGTGCGTA	5.7	4.38	0.932	3.33	0.56	5.82	9.16	7.57	5.73	7.6
ATATGTAGGATAAGGGTCATTCAGGTTGGTTCGC	3.71	4.09	2.42	3.73	1.19	5.39	9.65	8.92	10.3	10
CATACAGGGTCAGCTAGGCCAGAGCAGGGACGGC	4.49	3.07	-0.271	2.11	0.561	4.35	3.33	3.05	0.789	1.85
CCGACTGGGGCGAGGTTACCATAACGCACAGCCA	0.344	0.809	-0.212	0.84	-0.662	1.49	1.16	1.05	-0.243	0.417
TCGAGTAGGTAAGGGGCATTCAGAATGGCGTCGA	-0.106	-0.02	-0.436	0.42	-0.693	0.747	0.463	1.71	1.19	1.41
ATATGTAGGTTAGCGGGTCATTCAGTTTGCGCAT	2.01	2.27	0.947	2.45	0.826	4.33	6.81	5.6	3.1	5.16
TTTAGCAGGCCAGAGGGTCACTCAAGAGGTACGG	0.67	0.761	-0.56	1.09	-0.78	2.32	2.08	2.99	1.1	2.42
CAAACTAGGTCACGTAAGGTCAAAGTCGAATGAC	6.98	8.26	7.28	7.56	2.27	6.49	10.1	8.07	6.4	8.05
ACTAGCAGGCCAAGTTTGGGTCACCCAAACAAAG	0.488	0.347	-0.356	0.836	-0.589	1.98	0.125	0.213	-0.577	-0.0867
GGAACAAGGGCATTCGAGTTGATAGCATGGCGAT	1.63	1.37	0.0326	0.349	-0.333	1.16	0.807	0.531	-0.0599	0.199
CAAACTACGTCACGAAAGGTCAAAGTCGAATGAC	5.17	6.32	6.22	5.7	2.44	5.11	3.01	4.1	1.58	3
ATATGTAGGTTATCGGGTCAATCAGTTTGCGCAT	3.33	3.31	1.36	2.99	1.1	4.99	7.6	6.41	3.84	5.93
CGTCCAAGGTCAGAGAGGTCCGTGAATGCCGAGT	4.9	3.08	-0.0652	1.98	-0.373	3.88	1.83	2.4	-0.0552	1.08
AGAACGAGGTCAATGAGTTGATAGCACGGGTGGC	7.39	5.21	0.873	4.04	1.3	5.6	6.36	6.01	3.19	5.11
TTACCAAGGTGAAGGTCGATGATCCCTCTGTAGA	1.25	0.976	-0.361	1.1	-0.706	2.27	2.29	3.58	1.74	3.24
TCATATAGGTAATACAAGTGAAAGTCGGCATCTA	1.52	1.28	0.46	1.17	0.185	1.59	1.39	2.52	4.29	3.28
TCTAGCAGGCCAGAGGGTCACTTAAGAGGTACGG	1.18	0.809	-0.547	1.05	-1.09	2.4	1.58	2.96	2.13	2.57
ATACCAAGCTGATCGTGAGGTCGTTGATACTAAC	0.705	0.688	0.391	0.818	-0.351	0.693	0.178	-0.0256	-0.198	-0.0126
ACTAGCAGGCCATGGGTCACTCAAGATTAGTCCG	0.425	0.807	-0.304	0.694	-0.564	2.85	4.82	5.14	4.15	5.31
CCGACTGGGGCATAGGGTTACCATAAGCCAGCCC	0.216	1.62	-0.605	0.389	-0.905	2.07	3.45	4.29	2.36	4
CAAACTAGGTCACGAAAGCTCAAAGTCGAATGAC	4.45	3.66	0.551	2.56	0.287	5.46	9.27	7.24	5.74	7.12
ATATGTAGGTTATCGGGTCATTTAGTTTGCGCAT	3.57	3.18	2.41	3.28	1.19	4.9	7.59	6.1	3.69	5.91
CCGACTGGGGCAAAGGTTACCATTCTCAGTACGA	1.49	1.29	-0.141	2.02	-0.949	5.42	11.2	9.61	8.44	11.7

Source: the supplement of paper PMC6555819
